CYP2C9 inh = human CYP2C9 inhibition | AID 777 | inhibition, % at 5 µM | hit rate 20% among 96,000 | P11712 | CYP2C9 Supersomes, luciferin-H conversion, luminescence;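 active = blocking of liver enzyme CYP2C9 beyond about 50% at 5 µM, limit read from the data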
PLAP act = activates human placental alkaline phosphatase; purified PLAP enzyme, luminescent substrate read-out; stronger effect = higher value; activation fold at 20 µM; hit rate 1.2% among 96,000; in the data active = activation fold above about 2
Target sequence (P05187 whole entry, looked up): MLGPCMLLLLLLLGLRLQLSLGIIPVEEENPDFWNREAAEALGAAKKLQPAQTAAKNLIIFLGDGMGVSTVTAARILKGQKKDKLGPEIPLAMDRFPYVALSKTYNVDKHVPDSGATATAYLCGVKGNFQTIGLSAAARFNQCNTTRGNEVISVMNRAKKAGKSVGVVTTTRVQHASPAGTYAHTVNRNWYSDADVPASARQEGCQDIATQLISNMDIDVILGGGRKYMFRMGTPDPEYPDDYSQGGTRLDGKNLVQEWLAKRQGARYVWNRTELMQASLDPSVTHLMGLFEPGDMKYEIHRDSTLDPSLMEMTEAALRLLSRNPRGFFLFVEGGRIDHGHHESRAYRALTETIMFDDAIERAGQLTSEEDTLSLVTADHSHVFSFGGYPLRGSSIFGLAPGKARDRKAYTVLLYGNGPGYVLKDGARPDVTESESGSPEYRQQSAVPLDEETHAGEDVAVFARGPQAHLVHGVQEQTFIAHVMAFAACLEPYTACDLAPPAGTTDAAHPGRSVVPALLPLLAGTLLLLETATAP
CYP2C9 act = CYP2C9 (human) activation | P11712 | recombinant CYP2C9, luciferin-H conversion, luminescence; stronger effect = higher value; factor 1 = untreated enzyme, 0 = blocked | activation factor at 5 µM | hit rate 1.4% among 96,000 | AID 1024;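 active = activation factor of 2 or more for CYP2C9 at a 5 µM dose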;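 also: 0 = sulfaphenazole-blocked wells and 1 = vehicle-only wells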
CYP2C19 inhib = inhibitors of human CYP2C19; P33261; inhibition, % at 5 µM; AID 778; CYP2C19 Supersomes, luciferin-H EGE luminescence, 30 min; hit rate 21% among 96,000;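 active = CYP2C19 inhibition above a set limit at 5 µM in the primary screen, cut at about 50% in these data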;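 also: plate controls were negative control wells for no effect and 2.5 mM tranylcypromine positive control for full effect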
CYP2C19 activ = cytochrome P450 2C19 (human) activation; P33261; recombinant CYP2C19, luciferin-H EGE luminescence; stronger effect = higher value; 0 = fully inhibited enzyme, 1 = untreated enzyme; activation factor at 5 µM; 96,000 tested, under 10 active; AID 1025;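 active = activation factor of at least 2 at 5 µM in the primary screen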;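 also: 0 = wells with 2.5 mM tranylcypromine and 1 = vehicle-only wells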
Numbers without * were called inactive. In the library only some 31% were active in any assay of this set; here they are far more common.

For CCOP(=O)(OCC)C(c1ccccc1)N(C)C=O (centres undefined) the results were CYP2C9 inh 8, PLAP act 0.9, CYP2C9 act 0.9, CYP2C19 inhib 4 and CYP2C19 activ 1.
CCOc1ccc(CC2C(=O)NC(=O)N(c3ccc(CC)cc3)C2=O)cc1 (centres undefined) was read as CYP2C9 inh 67*, PLAP act 1.7, CYP2C9 act 0.3, CYP2C19 inhib 39 and CYP2C19 activ 0.6.
Screening Cn1c(=O)cc(OCC(=O)N2CCN(C3CCCCC3)CC2)c2ccccc21 returned CYP2C9 inh -21, PLAP act 1.4, CYP2C9 act 1.2, CYP2C19 inhib 9 and CYP2C19 activ 0.9.
Screening COc1cccc(OC)c1C1=NCC(=O)Nc2c1oc1ccc(Br)cc21 returned CYP2C9 inh 65*, PLAP act 1.3, CYP2C9 act 0.3, CYP2C19 inhib 40 and CYP2C19 activ 0.6.
Screening Cc1ccc(S(=O)(=O)NP(=O)(Oc2ccccc2)Oc2ccccc2)cc1 returned CYP2C9 inh 78*, PLAP act 1.4, CYP2C9 act 0.2, CYP2C19 inhib 13 and CYP2C19 activ 0.9.
`CCCCOP(=O)(OCCCC)/C(C#N)=C(/C)O` gave CYP2C9 inh 19, PLAP act 1.1, CYP2C9 act 0.8, CYP2C19 inhib -1 and CYP2C19 activ 1.
O=C1CN=C(c2ccccc2)c2oc3ccc(Br)cc3c2N1 was read as CYP2C9 inh 12, PLAP act 0.8, CYP2C9 act 0.9, CYP2C19 inhib 2 and CYP2C19 activ 1.
`CCCCc1nc2ccccc2c(=O)n1-c1ccccc1O` gave CYP2C9 inh 24, PLAP act 1, CYP2C9 act 0.8, CYP2C19 inhib 54* and CYP2C19 activ 0.5.
Screening O=C(c1cccn2c(=O)c3cc(Br)ccc3nc12)N1CCC2(CC1)OCCO2 returned CYP2C9 inh 55*, PLAP act 1.6, CYP2C9 act 0.5, CYP2C19 inhib 32 and CYP2C19 activ 0.7.
Screening CCOC(=O)C1=C(N)Oc2cc(C)oc(=O)c2C12C(=O)N1c3c(cccc32)C(C)=CC1(C)C (centres undefined) returned CYP2C9 inh 16, PLAP act 1.1, CYP2C9 act 0.8, CYP2C19 inhib 53* and CYP2C19 activ 0.5.
For CCOC(=O)C(O)(c1ccc(N(CC)S(=O)(=O)c2ccccc2)cc1)C(F)(F)F (centres undefined) the results were CYP2C9 inh 74*, PLAP act 0.9, CYP2C9 act 0.3, CYP2C19 inhib 61* and CYP2C19 activ 0.4.
`CC(C)=CCC12CN3CCN(CC(C3)C1=O)C2` gave CYP2C9 inh -2, PLAP act 1.1, CYP2C9 act 1, CYP2C19 inhib 0 and CYP2C19 activ 1.
For CCCCC12CNCC(C)(CNC1)C2=O the results were CYP2C9 inh -7, PLAP act 1.2, CYP2C9 act 1.1, CYP2C19 inhib -5 and CYP2C19 activ 1.
Screening COCCOC(=O)C1=C(N)Oc2c(c(=O)oc3ccccc23)[C@@]12C(=O)Nc1ccccc12 returned CYP2C9 inh 81*, PLAP act 1.1, CYP2C9 act 0.2, CYP2C19 inhib -2 and CYP2C19 activ 1.
For CC(C)CC1C(C#N)=C(N)Oc2c1c(=O)oc1ccccc21 (centres undefined) the results were CYP2C9 inh 77*, PLAP act 0.9, CYP2C9 act 0.2, CYP2C19 inhib 28 and CYP2C19 activ 0.7.
O=C(C1CCN(S(=O)(=O)N2CCOCC2)CC1)N1CCC2(CC1)OCCO2 was read as CYP2C9 inh -16, PLAP act 1.1, CYP2C9 act 1.2, CYP2C19 inhib -11 and CYP2C19 activ 1.1.
Screening CN1CCN(C(=O)COc2ccc3ccccc3c2Br)CC1 returned CYP2C9 inh -26, PLAP act 1.3, CYP2C9 act 1.3, CYP2C19 inhib 66* and CYP2C19 activ 0.3.
Screening CC(=NCCN1CCCCC1)c1c(O)n(-c2ccc(Cl)cc2)c(=O)[nH]c1=O returned CYP2C9 inh 9, PLAP act 1, CYP2C9 act 0.9, CYP2C19 inhib 8 and CYP2C19 activ 0.9.
CCn1nc(-c2cccs2)nc2c(=O)n(C)c(=O)nc1-2 was read as CYP2C9 inh 91*, PLAP act 0.9, CYP2C9 act 0.1, CYP2C19 inhib 99* and CYP2C19 activ 0.
Screening CN1C(=O)NC(=O)C2(Cc3ccccc3N3CCOCC32)C1=O (centres undefined) returned CYP2C9 inh 8, PLAP act 1, CYP2C9 act 0.9, CYP2C19 inhib 0 and CYP2C19 activ 1.
Cc1ccc2c(c1)C1CN(C)CCC1N2C(=O)Nc1cccc(Cl)c1 (centres undefined) was read as CYP2C9 inh 11, PLAP act 1.5, CYP2C9 act 0.9, CYP2C19 inhib 11 and CYP2C19 activ 0.9.
COCCOC(=O)c1c(N)n(Cc2ccccc2)c2nc3ccccc3nc12 was read as CYP2C9 inh 22, PLAP act 1, CYP2C9 act 0.8, CYP2C19 inhib 21 and CYP2C19 activ 0.8.
Screening Cc1ccccc1OCCN=Cc1c(O)n(C)c(=O)n(C)c1=O returned CYP2C9 inh 27, PLAP act 0.9, CYP2C9 act 0.7, CYP2C19 inhib 64* and CYP2C19 activ 0.4.
COc1ccccc1N1CCN(Cc2ccccc2Cl)CC1 was read as CYP2C9 inh 16, PLAP act 0.9, CYP2C9 act 0.8, CYP2C19 inhib 44 and CYP2C19 activ 0.6.
For O=C(C1CC(=O)N(c2ccc(F)c(Cl)c2)C1)N1CCC2(CC1)OCCO2 (centres undefined) the results were CYP2C9 inh -2, PLAP act 1, CYP2C9 act 1, CYP2C19 inhib 18 and CYP2C19 activ 0.8.
Screening CCCCn1c(O)c(C(C)=NCCc2ccccc2)c(=O)[nH]c1=O returned CYP2C9 inh 69*, PLAP act 0.9, CYP2C9 act 0.3, CYP2C19 inhib 38 and CYP2C19 activ 0.6.
`O=C1NC(=S)NC(=O)C1C/C=C/c1ccccc1` gave CYP2C9 inh -1, PLAP act 1.5, CYP2C9 act 1, CYP2C19 inhib -3 and CYP2C19 activ 1.
For O=C(c1ccccc1)c1cn(CC(=O)N2CCCC2)c2ccccc12 the results were CYP2C9 inh 12, PLAP act 1.1, CYP2C9 act 0.9, CYP2C19 inhib 10 and CYP2C19 activ 0.9.
`CN(C)c1ccc(NC(=O)CN2C(=O)CN=C(c3ccccc3)c3ccccc32)cc1` gave CYP2C9 inh 1, PLAP act 1, CYP2C9 act 1, CYP2C19 inhib 65* and CYP2C19 activ 0.3.
For Cc1cnn(C2CCN(C)CC2)c1N the results were CYP2C9 inh 5, PLAP act 1.1, CYP2C9 act 1, CYP2C19 inhib -8 and CYP2C19 activ 1.1.
Screening CCCc1nc2ccccc2c(=O)n1-c1ccccc1OC returned CYP2C9 inh 9, PLAP act 0.8, CYP2C9 act 0.9, CYP2C19 inhib 23 and CYP2C19 activ 0.8.
CCCCn1c(O)c(C(CC)=NCc2cccnc2)c(=O)[nH]c1=O was read as CYP2C9 inh 60*, PLAP act 0.9, CYP2C9 act 0.4, CYP2C19 inhib 91* and CYP2C19 activ 0.1.
